# Results as given in PubChem BioAssay (EPA / NIEHS).
# Calls of active or inactive are those of the source. The calls were made as follows: active = hit-call score of the fitted dose curve at least 0.9, where 1 is the maximum; inactive = score below 0.9.
# Experiment: BSK_4H_SRB: Viability Assessment in the BioMAP Diversity Plus: 4H Assay (AID 2283027);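 also: cells exposed to compound for 24 h before staining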;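 as to AC50: curves fitted both ways versus DMSO so AC50 may be loss or gain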
# Settings: primary human endothelial cells (HUVEC)
# Protocol: BSK_4H is a cell-based, multiplexed-readout assay that uses umbilical vein endothelium, a human vascular primary cell, with measurements taken at 24 hours after chemical dosing in a 96-well plate.BSK_4H_SRB is an assay component measured in the BSK_4H assay. It measures […] related to cell death using Sulforhodamine staining technology.Data from the assay component BSK_4H_SRB was analyzed into 1 assay endpoint. This assay endpoint, BSK_4H_SRB, was analyzed with bidirectional fitting relative to DMSO as the negative control and baseline of activity. Using a type of viability reporter, gain or loss-of-signal activity can be used to understand changes in the signaling. Furthermore, this assay endpoint can be referred to as a primary readout, because this assay has produced multiple assay endpoints where this one serves a signaling function. To generalize the intended target to other relatable targets, this assay endpoint is annotated to the cell morphology intended target family, where the subfamily is cell conformation.
# The levels of cell surface (or secreted, indicated by the prefix "s") biomarker endpoints were measured by ELISA. Overt cytotoxicity to cells in confluent adherent cultures (all systems other than the BT system) was assessed by measuring total protein levels using sulforhodamine B (SRB) staining in parallel cultures at the time of biomarker measurements, indicated as SRB endpoints. For proliferation assays for adherent cell types, individual cell types are cultured at sub-confluence and relative cell numbers quantified by SRB staining at time points optimized for each system (48 h: 3C and CASM3C systems; 72 h: BT and HDF3CGF systems; 96 h: SAg system). SRB was performed by staining cells with 0.1% SRB after fixation with 10% TCA and reading wells at 560 nm.Viability and proliferation of PBMC (T cells) was quantified by Alamar Blue reduction for the SAg and BT systems. For PBMC viability (referred to as PBMC Cytotoxicity within the assay endpoint names), cells were plated (75,000/well in a 96-well plate) and then chemical samples added for 1 h before addition of activators, SEB and TSST-1 (20 ng/mL final concentration each). Cells were incubated for 90 h. Then, Alamar Blue (20 uL/well) (Invitrogen, Cat DAL1100) was added for 6 h, and the plates were read with a fluorescence microplate reader at 546/580 nm (excitation/emission). For PBMC proliferation, cells were plated and activated as above but incubated for only 16 h prior to addition of Alamar Blue. Plates were read after 6 h.
Structure (SMILES),outcome,AC50
Cc1cn([C@H]2C[C@H](N=[N+]=[N-])[C@@H](CO)O2)c(=O)[nH]c1=O,inactive,–
Cc1occc1C(=O)Nc1ccc(C(=O)N2CCC(F)(F)/C(=C\C(=O)N3CCC(N4CCCCC4)CC3)c3ccccc32)cc1,inactive,–
CC1(C)NC(=O)N(c2ccc([N+](=O)[O-])c(C(F)(F)F)c2)C1=O,inactive,–
CCN(CC)C(=O)c1cc(S(=O)(=O)Cc2ccccc2)c(N2CCC(c3ccccc3)CC2)cc1N(CC)CCN(C)C,–,19.2 µM (active)
NCc1cccc(C2CCN(C(=O)c3ccc(C#Cc4ccccc4F)o3)CC2)c1,–,15.1 µM (active)
COc1ccc2cc(S(=O)(=O)N[C@H](CC(=O)N[C@H](Cc3ccc(CN4[C@H](C)CCC[C@@H]4C)cc3)C(=O)N(C)C(C)C)c3ccc4c(c3)OCO4)ccc2c1,–,19.1 µM (active)
Cc1cc2c(cc1C(F)(F)F)N(C(=O)Nc1ccc(Oc3cccnc3C)nc1)CC2,inactive,–
COCC(C)OCC(C)OCC(C)O (stereo not given),inactive,–
O=C(O)Cc1cc(I)c(Oc2ccc(O)c(I)c2)c(I)c1,inactive,–
CC(C)(c1cc(Br)c(O)c(Br)c1)c1cc(Br)c(O)c(Br)c1,–,28.7 µM (active)
O=C(O)Cn1c(=O)n(Cc2ccc(Br)cc2F)c(=O)c2ccc(Cl)cc21,inactive,–
O=C(O)c1ccccc1-n1cc(C(=O)O)c(=O)c2cc(Nc3c(F)cc(F)cc3Cl)c(Cl)cc21,inactive,–
CCCCCCCCCC(=O)O,inactive,–
CN1C(=O)CC[C@H]1c1cccnc1,inactive,–
O=C1c2ccccc2C(=O)N1CCc1noc(-c2ccc(CN3CCCCCC3)s2)n1,inactive,–
Cc1cc(F)ccc1-c1cc(N2CC[C@@H](O)[C@H]2CO)ncc1N(C)C(=O)C(C)(C)c1cc(C(F)(F)F)cc(C(F)(F)F)c1,–,11.9 µM (active)
CCCCCc1ccc(N)cc1,–,11.7 µM (active)
O=c1c(-c2ccc(O)cc2)coc2cc(O)cc(O)c12,–,14.7 µM (active)
CC(=O)N1CCN(c2ccc(OC[C@H]3CO[C@](Cn4ccnc4)(c4ccc(Cl)cc4Cl)O3)cc2)CC1,–,29.6 µM (active)
CC1=CC(=O)/C(=C(/C)O)C(=O)O1,inactive,–

Structure (SMILES),outcome,AC50
Cc1cccc2ccccc12,inactive,–
O=C1O[C@H]([C@@H](O)CO)C(O)=C1O,inactive,–
Cc1ccc2oc(CN(Cc3ccccc3)C(=O)Nc3c(F)cc(F)cc3F)c(-c3ccc(Cl)cc3)c2c1,inactive,–
COc1cccc([C@H](O)C2CCN(CCc3ccc(F)cc3)CC2)c1OC,inactive,–
C[C@]12CC[C@@H]3c4ccc(O)cc4CC[C@H]3[C@@H]1CC[C@H]2O,–,9.1 µM (active)
CCN(Cc1cccc(S(=O)(=O)O)c1)c1ccc(C(=C2C=CC(=[N+](CC)Cc3cccc(S(=O)(=O)O)c3)C=C2)c2ccccc2S(=O)(=O)[O-])cc1,inactive,–
CN(C)C(=O)C1(N2CCCCC2)CCN(CC[C@@]2(c3ccc(Cl)c(Cl)c3)CN(C(=O)c3ccccc3)CCO2)CC1,–,18.9 µM (active)
Oc1ccc2ccccc2c1,inactive,–
CN(C)c1ccc(C(=C2C=CC(=[N+](C)C)C=C2)c2ccc(N(C)C)cc2)cc1,–,8.49 µM (active)
O=C(O)c1ccccc1C(=O)OCc1ccccc1,inactive,–
O=C1CCC(C2CCCCC2)CC1,inactive,–
CC(C)(C)c1cc(/C=C2\SC(N)=NC2=O)cc(C(C)(C)C)c1O,–,28.7 µM (active)
O=C=NCCCCCCN=C=O,inactive,–
CCOC(=O)O[C@H](C)OC(=O)c1ccc2c(c1)cc(C(=O)NC1CCN(C(C)C)CC1)n2Cc1cc(-c2ccc(Cl)s2)on1,–,5.07 µM (active)
CN1C(=O)N(c2ccccc2Br)Cc2cnc(Nc3ccc4c(c3)OCC(CO)O4)nc21 (stereo not given),–,2.02 µM (active)
O=C(OCCCCCCOC(=O)c1ccccc1)c1ccccc1,inactive,–
O=c1ccc2ccccc2o1,inactive,–
OC12N=C(c3ccccc3)SC1Cc1cc(Cl)ccc12 (stereo not given),inactive,–
CC[C@H](NC(=O)c1cc(F)ccc1NS(=O)(=O)c1cccc2cccnc12)c1ccccc1,inactive,–
CCN(Cc1cccnc1)C(=O)c1cccc(Cl)c1[C@]1(C)C(=O)N(Cc2ccc(OC)cc2OC)c2ccc(Cl)cc21,–,5.38 µM (active)
